87 sequences from the supplement of paper PMC3334620 can be followed below.

Whole data set: some 33,000 sequences, median “E-score (-0.5 to 0.5)” near -0.041, cut for the highest 2% near 0.37. The full list was thinned out, with the highest values kept by preference.

This assay concerns the target T1, Ecm22 (UniProt Q05958).
T1 sequence: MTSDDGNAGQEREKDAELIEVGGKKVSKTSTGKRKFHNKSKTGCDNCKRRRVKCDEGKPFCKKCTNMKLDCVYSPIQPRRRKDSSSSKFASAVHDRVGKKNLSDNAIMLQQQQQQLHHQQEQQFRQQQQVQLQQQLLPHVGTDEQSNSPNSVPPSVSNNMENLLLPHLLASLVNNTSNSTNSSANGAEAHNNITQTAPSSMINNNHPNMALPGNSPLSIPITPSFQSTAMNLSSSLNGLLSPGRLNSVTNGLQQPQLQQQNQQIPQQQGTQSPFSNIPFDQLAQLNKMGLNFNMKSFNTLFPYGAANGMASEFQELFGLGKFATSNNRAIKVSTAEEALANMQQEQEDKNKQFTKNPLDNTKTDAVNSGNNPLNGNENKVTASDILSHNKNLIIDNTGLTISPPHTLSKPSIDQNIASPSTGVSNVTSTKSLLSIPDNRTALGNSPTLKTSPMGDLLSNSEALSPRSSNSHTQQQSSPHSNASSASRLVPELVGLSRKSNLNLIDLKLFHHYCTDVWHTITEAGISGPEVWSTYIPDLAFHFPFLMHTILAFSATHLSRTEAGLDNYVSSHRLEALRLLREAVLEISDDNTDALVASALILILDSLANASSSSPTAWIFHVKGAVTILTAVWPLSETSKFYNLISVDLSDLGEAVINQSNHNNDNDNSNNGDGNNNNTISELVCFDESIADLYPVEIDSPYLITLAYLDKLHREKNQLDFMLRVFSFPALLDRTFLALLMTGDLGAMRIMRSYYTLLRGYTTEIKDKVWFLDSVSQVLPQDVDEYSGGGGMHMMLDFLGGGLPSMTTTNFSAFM
Kind of assay: PBM E-score (8-mer binding enrichment) (E-score (-0.5 to 0.5)); higher = stronger / more preferred TF binding. As to conditions: protein concentration: 200 nM; construct: GST-full length. The method, then: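 Universal 'all 10-mer' protein binding microarrays (Agilent AMADID 015681) probed with GST-tagged S. cerevisiae TFs (full-length or DBD) made by in vitro transcription/translation (PURExpress), about 100-200 nM. Bound TF was detected with fluorescent anti-GST. Each ungapped 8-mer (which stands for itself and its reverse complement) is scored by the PBM enrichment score (E-score), a modified Wilcoxon-Mann-Whitney statistic from -0.5 to +0.5, computed with the Universal PBM Analysis Suite. Scale: above 0.35 generally sequence-specific binding.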
On to ATTAACGG, for which the “PBM E-score” value came out at 0.226. Consider ATCATACC, for which the “PBM E-score” value is 0.00527. AGGCCCAT: the “PBM E-score” value came out at -0.148. Take GACGAGAA: the “PBM E-score” value was 0.138. To AGTTCTTG belongs -0.0776. The same measure for ACGAGGTG: 0.397; for CGGTCGTA: 0.464; for ACGAAATA: 0.381. Take GGCGCCCA: the “PBM E-score” value is -0.0786. Consider GACGAGGA, for which the “PBM E-score” value is 0.175. On to AGTAAACC, for which the “PBM E-score” value is -0.0723. To AACATACT belongs 0.0945; to GGTTCCAC, -0.237; to ACCGGACA, -0.108. On to CATTTACC, for which the “PBM E-score” value came to -0.0682. With AGAACGAC, the “PBM E-score” value worked out at 0.425.

Consider GACGAGGC, for which the “PBM E-score” value worked out at 0.163. Consider TACGACAA, for which the “PBM E-score” value worked out at 0.455.

GACGAAAA: the “PBM E-score” value is 0.196. Consider TAGTGGCA, for which the “PBM E-score” value is -0.179. Turning to CAGTCGTC, the “PBM E-score” value is -0.109.

As for GAGAACCA, the “PBM E-score” value is -0.098. In the case of AGAACGAA, the “PBM E-score” value was determined as 0.422.

For the sequence CCCTGACC, the “PBM E-score” value was -0.0114. In the case of AACGGCCT, the “PBM E-score” value is 0.225. CAAGGGTA: the “PBM E-score” value is -0.0852.

For CATACGCG, the “PBM E-score” value was 0.269. As to CCGACGAG, the “PBM E-score” value is 0.165. ATCCCAGC: the “PBM E-score” value was -0.0508. As for CACGAATC, the “PBM E-score” value is 0.0959. As for AACAGTTA, the “PBM E-score” value was -0.1. For AAGCTCAG, the “PBM E-score” value is -0.321. As for TGCGCAAA, the “PBM E-score” value is -0.077.

For the sequence TAATACCA, the “PBM E-score” value is 0.0168. The same measure for ATCCTGCC: -0.0749. To ACCGAGGT belongs 0.225; to ATCTGTAG, -0.116; to CTCGCAGA, 0.0487. Consider TAGGGAAA, for which the “PBM E-score” value is -0.0897. Regarding AGACAGCA, the “PBM E-score” value was -0.143. With CACGTCCG, the “PBM E-score” value was -0.21. As for ATACGATG, the “PBM E-score” value was 0.472.

For AAGAGGTG, the “PBM E-score” value worked out at -0.0239. For GTTTAAAC, the “PBM E-score” value is 0.285. To CGTATGAC belongs 0.407; to ATCGCCGA, 0.00202. In the case of AACGTCGA, the “PBM E-score” value was found to be 0.178. CCCTTCTC: the “PBM E-score” value was -0.218. Turning to ATGGAACC, the “PBM E-score” value was found to be -0.0738. The same measure for AGTGCGTA: 0.14; for AATACGAT: 0.384. ACGAAACC: the “PBM E-score” value is 0.33. For AGCAAGTG, the “PBM E-score” value is -0.181. AACGACTT: the “PBM E-score” value came out at 0.336.

As for CGGCGACG, the “PBM E-score” value is 0.0233.

For GGCTCGTA, the “PBM E-score” value came to 0.479.

Take GGCACCGA: the “PBM E-score” value turned out to be -0.0384. With CAAAGCCA, the “PBM E-score” value was -0.0435. With CCTATGGA, the “PBM E-score” value is -0.192. The same measure for ACTCGGCT: 0.112. Consider AGCATACT, for which the “PBM E-score” value was 0.0121. With AACGAGCA, the “PBM E-score” value was 0.46.

For GCGTTCCA, the “PBM E-score” value is 0.141. As to ATAGGAAA, the “PBM E-score” value is -0.0768. Regarding ACTCGTAT, the “PBM E-score” value was 0.479. CTTCGTTA: the “PBM E-score” value stood at 0.303.

Regarding CGTACCTC, the “PBM E-score” value is 0.435. With ACCATAGC, the “PBM E-score” value was -0.261. On to AGTTTATC, for which the “PBM E-score” value was 0.0904. Turning to AGGTCGTA, the “PBM E-score” value was 0.458.

On to CCGGTACA, for which the “PBM E-score” value was 0.0868.

Turning to AGAGGGAC, the “PBM E-score” value was -0.0884. For the sequence CCGAGGTA, the “PBM E-score” value was 0.176. In the case of AGACGAGA, the “PBM E-score” value stood at 0.166. The same measure for GAGAGCGC: -0.0803. On to ACGGTTGA, for which the “PBM E-score” value was found to be 0.0702.

For CGTCGTGC, the “PBM E-score” value is 0.177. Consider GACCTGAC, for which the “PBM E-score” value was determined as -0.172. Regarding ATTCATAC, the “PBM E-score” value is 0.161. The same measure for CGCAAGCC: 0.0725; for ACACGACT: 0.117; for GTAACGAA: 0.306. Consider GCCGAGAC, for which the “PBM E-score” value was -0.0241. Consider ACACGACC, for which the “PBM E-score” value turned out to be 0.186. To ATGTACGA belongs 0.477; to GATCGATC, 0.171; to GCACGATA, 0.0343.
